Test systems include HOP-92 NSCLC; K-562 leukemia; MALME-3M melanoma; RXF 393 renal; SK-MEL-28 melanoma; SK-MEL-2 melanoma; SN12C renal; TK-10 renal; CAKI-1 renal; A498 renal; RPMI-8226 leukemia; OVCAR-3 ovarian; BT-549 breast; MDA-MB-435 melanoma; HCC-2998 colon; UACC-257 melanoma.
Common to all, as to assay: NCI-60 one-dose screen, 48 h (100 = growth as untreated, 0 = no growth, -100 = all killed)
Holding throughout (settings): 10 µM

Each structure is given as a SMILES string. The panel holds about 83,000 compounds, 20% with a hit somewhere; the sample as a whole holds those more often.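 Activity criterion: percent growth below 10, measured after cells in 96-well plates were exposed to a single compound concentration for 48 hours.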 Values without a mark were called inactive. The source made the active and inactive calls.

With `COC(=O)[C@H]1[C@@H](O)[C@@]2(O)c3c(OC)cc(OC)cc3O[C@@]2(c2ccc(OC)cc2)[C@@H]1c1ccccc1`, the growth in the assay on HOP-92 NSCLC is -12.5% (active); with K-562 leukemia it was 2.1% (active); in the assay on MALME-3M melanoma it was -21.8% (active); in the assay with RXF 393 renal, -20.3% (active); with SK-MEL-28 melanoma it was -19.2% (active); in the assay on SK-MEL-2 melanoma it was -45.5% (active). For the same compound, the growth is -11.5% (active) in the assay with SN12C renal; -11.9% (active) in the assay on TK-10 renal; -6.21% (active) in the assay with CAKI-1 renal; -31.4% (active) in the assay with A498 renal; -9.7% (active) with RPMI-8226 leukemia; -9.22% (active) in the assay with OVCAR-3 ovarian. The growth is -17.5% (active) in the assay on BT-549 breast, -11.1% (active) in the assay with MDA-MB-435 melanoma and 0.34% (active) in the assay on HCC-2998 colon.

`CC(=O)O[C@@H]1[C@@H]2O[C@H]2[C@@](C)(O)C(=O)[C@@H](C)C/C=C/[C@H]2[C@@H]3O[C@]3(C)[C@@H](C)C3[C@H](Cc4ccccc4)NC(=O)[C@@]312` (some centres undefined): the growth in the assay with HOP-92 NSCLC was -28.8% (active); in the assay with K-562 leukemia, 68.8%; with MALME-3M melanoma, 71%; in the assay on RXF 393 renal, 20.3%; in the assay on SK-MEL-28 melanoma, 71%; with SK-MEL-2 melanoma, 72.1%. Further, the growth in the assay with SN12C renal was 62.6%; with TK-10 renal it was -8.91% (active); in the assay on A498 renal, 3.87% (active); in the assay on RPMI-8226 leukemia, 81.8%; with OVCAR-3 ovarian, 54.2%; in the assay on BT-549 breast it was 29.8%. Moreover, the values for the growth with MDA-MB-435 melanoma and in the assay with HCC-2998 colon were 70.9% and 77.4%, respectively.

Turning to `COc1cc(OC)c(S(=O)(=O)N(CCCl)CCCl)cc1C(=O)/C=C/c1ccc(Cl)cc1`, the growth in the assay on HOP-92 NSCLC was 81.7%; with K-562 leukemia, 47.1%; with MALME-3M melanoma, 85.4%; with RXF 393 renal, 45.3%; with UACC-257 melanoma, 73.6%; in the assay with SK-MEL-28 melanoma, 92.3%. The growth in the assay with SK-MEL-2 melanoma was 93%; with SN12C renal it was 86%; with TK-10 renal it was 177%; with CAKI-1 renal it was 65.7%; in the assay on RPMI-8226 leukemia it was 4.74% (active); in the assay on OVCAR-3 ovarian, 69.9%. The growth in the assay on BT-549 breast was 53%; with MDA-MB-435 melanoma, 33.1%; in the assay with HCC-2998 colon, 96.8%.

(Values after PubChem BioAssay (NCI).)
